Reference: PubChem BioAssay (Tox21)
Inconclusive results are not listed. Active and inactive are the calls of the source. Unless noted, calls follow the shape of the full dose curve.

How the values were obtained:
[1] = Nuclear factor erythroid 2-related factor 2/antioxidant responsive element (Nrf2/ARE) small molecule agonists: qHTS cell viability counter screen in human keratinocytes (AID 1919968; active = well fitted curve in the direction sought with a large enough effect in the repeat runs; an effect the other way counts as inactive or inconclusive; also: nearly all actives have a fitted effect of over 55% in size)
Procedure, shortened: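 Measured as CellTiter-Fluor fluorescence, this readout tracks cytotoxicity in the same wells as the ARE-luciferase screen. HaCaT reporter cells (1,500/well) received compounds after a 5 h pre-incubation and were exposed for 23 h.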

[2] = Nuclear factor erythroid 2-related factor 2/antioxidant responsive element (Nrf2/ARE) small molecule agonists: luciferase reporter gene qHTS assay in human keratinocytes (AID 1919969); also: nearly all actives have a fitted effect of over 35% in size
[3] = target: Gonadotropin-releasing hormone receptor (Homo sapiens) (UniProt P30968); experiment: Human gonadotropin-releasing hormone receptor (GnRHR) small molecule agonists, calcium flux assay in GnRHR-HEK293 cells (AID 1920063); also: nearly all actives have a fitted effect of over 35% in size
Procedure, shortened: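 Fluorescence kinetics (480 nm excitation, 540 nm emission; 3 min, 1 s steps) report calcium mobilisation in human GnRHR-HEK293 cells in agonist mode. Dye incubation: 1 h, 37 C.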

[4] = target: KiSS-1 receptor (Homo sapiens) (UniProt Q969F8); experiment: Human kisspeptin (KISS1R) small molecule agonists, calcium flux assay in KISS1R-HEK293 cells (AID 1920064; active = well fitted curve in the direction sought with a large enough effect in the repeat runs; an effect the other way counts as inactive or inconclusive)
Procedure, shortened: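 Measures KISS1R agonism through calcium-sensitive dye fluorescence in stably transfected HEK293 cells, read for 3 min after pin-tool compound delivery; 15-point titrations in triplicate.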

[5] = G protein-coupled receptor (GPCR) small molecule agonists, calcium flux assay: HEK293 wild type cell line counter screen (AID 1920065)
Procedure, shortened: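 Readout: fluorescence at 480 nm excitation/540 nm emission, sampled at 1 s intervals for 3 min. Cells had been cultured 18 h, then dye-loaded 1 h at 37 C before compound or ATP addition.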

[6] = p53 small molecule agonists, cell-based qHTS assay with human liver microsomes (AID 1963577)
Procedure, shortened: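 p53RE-bla reporter cells were pre-incubated 5 h at 37 C, then treated with compounds plus human liver microsomes (0.5 mg/mL final) and NADPH (0.5 mg/mL final) for 16 h at 37 C. Beta-lactamase activity was read by LiveBLAzer fluorescence after 2 h at room temperature.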

[7] = p53 small molecule agonists, cell-based qHTS assay with rat liver microsomes (AID 1963578)
Procedure, shortened: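 p53RE-bla cells were exposed to compounds together with rat liver microsomes (0.5 mg/mL final) and NADPH (0.5 mg/mL final) for 16 h at 37 C, then read by LiveBLAzer beta-lactamase fluorescence after 2 h at room temperature.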

[8] = p53 small molecule agonists, cell-based qHTS assay with human liver microsomes: qHTS cell viability counter screen (AID 1963579); also: nearly all actives have a fitted effect of over 45% in size
Procedure, shortened: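 p53RE-bla cells (4,000/well) were pre-incubated 5 h at 37 C, then given compounds in DMSO plus human liver microsomes (0.5 mg/mL final) and NADPH (0.5 mg/mL final) for 16 h at 37 C. Viability was read by CellTiter-Glo luminescence.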

[9] = p53 small molecule agonists, cell-based qHTS assay with rat liver microsomes: qHTS cell viability counter screen (AID 1963580); also: nearly all actives have a fitted effect of over 45% in size
Procedure, shortened: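 HCT-116 p53RE-bla, 4,000 cells/well, 5 h pre-incubation; cpd + rat liver microsomes 0.5 mg/mL + NADPH 0.5 mg/mL (final); 16 h, 37 C; CellTiter-Glo, 30 min RT; luminescence.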

[10] = p53 small molecule agonists, cell-based qHTS assay: qHTS cell viability counter screen (AID 1963581); also: nearly all actives have a fitted effect of over 45% in size
Procedure, shortened: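 In the same plates used for the p53 bla reporter, HCT-116 cells given compounds for 16 h at 37 C received CellTiter-Glo; luminescence was recorded 30 min later at room temperature.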

[11] = p53 small molecule agonists, cell-based qHTS assay (AID 1963582; active = well fitted activation curve with a large enough effect in the signal ratio in the repeat runs, not every such curve was filed as active; the % refers to the signal ratio)
Procedure, shortened: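 Compounds are pin-transferred in DMSO onto p53RE-bla cells and incubated 16 h at 37 C. The B/G FRET beta-lactamase substrate is then applied for 2 h at RT and fluorescence recorded.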

[12] = target: 5-hydroxytryptamine receptor 2A (Homo sapiens) (UniProt P28223); experiment: 5-hydroxytryptamine receptor 2A (HTR2A) small molecule antagonists, cell-based qHTS assay (AID 1963586); also: nearly all actives have a fitted effect of over 45% in size
Procedure, shortened: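 Antagonist-mode intracellular calcium assay: DOI (4 nM) added after 5 min compound pre-incubation at room temperature to dye-loaded HTR2A-CHO cells. Fluorescence followed for 3 min, sampled every second.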

[13] = target: 5-hydroxytryptamine receptor 2A (Homo sapiens) (UniProt P28223); experiment: 5-hydroxytryptamine receptor 2A (HTR2A) small molecule agonists, cell-based qHTS assay (AID 1963587); also: nearly all actives have a fitted effect of over 30% in size
Procedure, shortened: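 Kinetic calcium-flux fluorescence (2 min, 1 sec intervals) after compound addition in agonist mode. HTR2A-CHO cells were cultured 18 h, then dye-loaded 1 h at 37 C.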

[14] = target: Muscarinic acetylcholine receptor M1 (Homo sapiens) (UniProt P11229); experiment: Cholinergic receptor muscarinic 1 (CHRM1) small molecule antagonists, cell-based qHTS assay (AID 1963588); also: nearly all actives have a fitted effect of over 40% in size
Procedure, shortened: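 CHRM1-CHO calcium-flux assay, antagonist mode. Cells were seeded 18 h, dye-loaded 1 h at 37 C and given compound for 5 min at RT, then acetylcholine was added at 50nM. FDSS fluorescence was read 3 min; 15 concentrations, three runs.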

[15] = target: Muscarinic acetylcholine receptor M1 (Homo sapiens) (UniProt P11229); experiment: Cholinergic receptor muscarinic 1 (CHRM1) small molecule agonists, cell-based qHTS assay (AID 1963589); also: nearly all actives have a fitted effect of over 35% in size
Procedure, shortened: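 Each compound was tested at 15 concentrations across three independent runs on dye-loaded CHO cells stably expressing human CHRM1, reading intracellular calcium fluorescence kinetically at 1 sec intervals.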

[16] = cAMP Responsive Elements (CRE) small molecule agonists, cell-based qHTS assay (AID 1963590)
Procedure, shortened: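 Cell line: CRE-bla HEK 293T; medium DMEM/10% dialyzed FBS/0.1 mM NEAA/1 mM pyruvate/25 mM HEPES; 3 h compound exposure; beta-lactamase FRET readout after 2 h substrate loading at RT.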

[17] = cAMP Responsive Elements (CRE) small molecule antagonists, cell-based qHTS assay (AID 1963591; active = well fitted inhibition curve with a large enough effect in the signal ratio in the repeat runs, not every such curve was filed as active; the % refers to the signal ratio)
Procedure, shortened: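 Inhibition of NKH477-driven (0.25 uM final) CRE-beta-lactamase signal in HEK293T cells, 3 h compound exposure at 37 °C, detected by FRET substrate fluorescence.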

[18] = target: Beta-2 adrenergic receptor (Homo sapiens) (UniProt P07550); experiment: Adrenergic beta2 receptor (ADRB2) small molecule antagonists, cell-based qHTS assay (AID 1963592); also: series mostly up to about 92 µM; nearly all actives have a fitted effect of over 50% in size
Procedure, shortened: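 Cells (CHO, stable ADRB2 overexpression) incubated 18-20hr at 37C; compounds added from DMSO; agonist mix (1nM isoproterenol, 100uM IBMX, 25uM Ro-20-1724) added; 0.5hr RT; d2-cAMP and anti-cAMP-cryptate added; 1hr RT; 665/615 nm read.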

[19] = target: Beta-2 adrenergic receptor (Homo sapiens) (UniProt P07550); experiment: Adrenergic beta2 receptor (ADRB2) small molecule agonists, cell-based qHTS assay (AID 1963593);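 also: CHO cells stably overexpressing human ADRB2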
Procedure, shortened: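 CHO cells stably over-expressing ADRB2 were plated overnight at 37C, then dosed with compounds plus a stimulation mix containing 100uM IBMX and 25uM Ro-20-1724 for 0.5hr at room temperature. cAMP was measured by HTRF competition, 1hr.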

[20] = target: D(2) dopamine receptor (Homo sapiens) (UniProt P14416); experiment: Dopamine D2 receptor (DRD2) small molecule agonists, cell-based qHTS assay (AID 1963594); also: nearly all actives have a fitted effect of over 35% in size
Procedure, shortened: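 cAMP accumulation in DRD2-HEK293 cells measured by HTRF after 1 h detection; compounds added 10 min before NKH477 (200nM […]) forskolin-analogue stimulation, 30 min at room temperature, with Ro20-1724 present at 0.1 mM final.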

Measured: Potency

Sequence of Muscarinic acetylcholine receptor M1 (Homo sapiens) (P11229 whole entry, looked up): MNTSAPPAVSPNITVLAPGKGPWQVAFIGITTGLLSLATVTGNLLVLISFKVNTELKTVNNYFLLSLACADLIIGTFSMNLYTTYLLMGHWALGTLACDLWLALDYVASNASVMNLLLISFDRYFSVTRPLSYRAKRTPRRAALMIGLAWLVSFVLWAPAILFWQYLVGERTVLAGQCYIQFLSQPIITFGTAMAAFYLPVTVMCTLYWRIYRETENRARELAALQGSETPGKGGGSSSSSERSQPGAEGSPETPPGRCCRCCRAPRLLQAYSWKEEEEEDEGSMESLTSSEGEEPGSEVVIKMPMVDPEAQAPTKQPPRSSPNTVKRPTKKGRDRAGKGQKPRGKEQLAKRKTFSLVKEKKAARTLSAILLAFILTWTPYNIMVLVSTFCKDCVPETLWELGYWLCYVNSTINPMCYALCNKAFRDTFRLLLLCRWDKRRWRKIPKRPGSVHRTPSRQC
Sequence of KiSS-1 receptor (Homo sapiens) (Q969F8 whole entry, looked up): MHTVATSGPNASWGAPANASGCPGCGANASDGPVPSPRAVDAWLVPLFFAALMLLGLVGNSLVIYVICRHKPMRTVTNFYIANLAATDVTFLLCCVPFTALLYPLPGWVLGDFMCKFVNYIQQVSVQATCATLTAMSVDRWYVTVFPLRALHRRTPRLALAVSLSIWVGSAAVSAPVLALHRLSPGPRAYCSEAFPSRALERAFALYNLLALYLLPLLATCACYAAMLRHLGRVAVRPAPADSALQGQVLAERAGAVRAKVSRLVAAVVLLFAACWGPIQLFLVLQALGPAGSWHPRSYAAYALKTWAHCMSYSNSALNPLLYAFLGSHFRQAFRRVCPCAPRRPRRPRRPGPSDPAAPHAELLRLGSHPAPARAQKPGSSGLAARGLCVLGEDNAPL
Sequence of Beta-2 adrenergic receptor (Homo sapiens) (P07550 whole entry, looked up): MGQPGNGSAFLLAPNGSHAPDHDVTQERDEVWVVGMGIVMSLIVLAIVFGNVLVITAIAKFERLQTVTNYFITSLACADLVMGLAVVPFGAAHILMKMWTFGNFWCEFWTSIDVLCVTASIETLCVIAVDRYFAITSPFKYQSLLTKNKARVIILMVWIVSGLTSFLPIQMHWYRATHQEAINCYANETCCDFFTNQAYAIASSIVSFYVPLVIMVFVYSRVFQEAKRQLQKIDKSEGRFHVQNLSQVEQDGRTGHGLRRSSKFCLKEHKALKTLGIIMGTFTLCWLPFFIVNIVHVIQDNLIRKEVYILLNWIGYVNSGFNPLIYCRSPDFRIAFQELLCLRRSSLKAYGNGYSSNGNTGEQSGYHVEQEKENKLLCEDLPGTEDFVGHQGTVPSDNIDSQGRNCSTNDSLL
Sequence of 5-hydroxytryptamine receptor 2A (Homo sapiens) (P28223 whole entry, looked up): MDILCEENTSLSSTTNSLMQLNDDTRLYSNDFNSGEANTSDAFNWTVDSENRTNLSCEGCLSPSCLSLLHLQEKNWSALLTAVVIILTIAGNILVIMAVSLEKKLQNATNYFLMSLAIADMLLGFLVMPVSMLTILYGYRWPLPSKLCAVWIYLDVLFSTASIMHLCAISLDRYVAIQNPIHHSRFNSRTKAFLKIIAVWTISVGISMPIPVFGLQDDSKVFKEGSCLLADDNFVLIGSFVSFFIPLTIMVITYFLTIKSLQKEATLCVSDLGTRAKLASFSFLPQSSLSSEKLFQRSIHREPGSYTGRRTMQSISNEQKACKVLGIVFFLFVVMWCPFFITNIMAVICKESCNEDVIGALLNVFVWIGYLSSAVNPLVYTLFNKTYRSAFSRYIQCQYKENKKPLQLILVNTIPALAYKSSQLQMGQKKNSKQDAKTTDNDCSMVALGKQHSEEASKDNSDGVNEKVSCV
Sequence of Gonadotropin-releasing hormone receptor (Homo sapiens) (P30968 whole entry, looked up): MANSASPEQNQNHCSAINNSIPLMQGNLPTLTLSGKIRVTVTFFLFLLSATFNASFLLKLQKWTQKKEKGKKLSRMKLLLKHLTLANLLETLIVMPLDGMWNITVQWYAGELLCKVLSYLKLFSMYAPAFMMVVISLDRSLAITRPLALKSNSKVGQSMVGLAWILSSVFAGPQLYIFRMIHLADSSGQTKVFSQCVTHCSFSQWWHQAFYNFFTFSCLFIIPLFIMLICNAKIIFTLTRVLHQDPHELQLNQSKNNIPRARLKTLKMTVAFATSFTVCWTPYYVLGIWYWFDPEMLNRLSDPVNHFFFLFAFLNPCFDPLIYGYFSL
Sequence of D(2) dopamine receptor (Homo sapiens) (P14416 whole entry, looked up): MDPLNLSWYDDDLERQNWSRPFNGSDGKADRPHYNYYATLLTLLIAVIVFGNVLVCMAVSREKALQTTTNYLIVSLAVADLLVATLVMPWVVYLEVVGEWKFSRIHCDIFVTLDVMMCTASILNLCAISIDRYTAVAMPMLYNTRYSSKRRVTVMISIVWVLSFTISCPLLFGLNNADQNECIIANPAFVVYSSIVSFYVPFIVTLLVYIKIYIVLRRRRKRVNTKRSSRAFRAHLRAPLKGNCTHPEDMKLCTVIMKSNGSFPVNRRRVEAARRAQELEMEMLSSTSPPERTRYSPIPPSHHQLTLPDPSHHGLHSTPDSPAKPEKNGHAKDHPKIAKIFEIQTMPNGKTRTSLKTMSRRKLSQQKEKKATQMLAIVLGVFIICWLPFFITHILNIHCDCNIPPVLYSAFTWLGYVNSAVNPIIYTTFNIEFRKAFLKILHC

O=C(O)c1cc(=O)c2ccccc2o1
inactive: all assays above

Cc1nc(C)c(C)nc1C
inactive: all assays above

Nc1nc(=O)n([C@@H]2O[C@H](CO)[C@@H](O)[C@@H]2F)cc1I
inactive: all assays above

Cc1ccc2ccccc2c1[N+](=O)[O-]
inactive: all assays above

CC(C)Nc1ccccc1
inactive: all assays above

CC(O)CCCCn1c(=O)c2c(ncn2C)n(C)c1=O (stereo not given)
inactive: all assays above

CCOc1cc(NC(C)=O)ccc1C(=O)OC
inactive: all assays above

COc1cc(OC)nc(O[C@H](C(=O)O)C(OC)(c2ccccc2)c2ccccc2)n1
inactive: all assays above

CCOC(=O)O[C@]1(C(=O)OCCl)CC[C@H]2[C@@H]3CCC4=CC(=O)C=C[C@]4(C)[C@H]3[C@@H](O)C[C@@]21C
inactive: all assays above
